Measurements published in the supplement of paper PMC7411640.
Where a name gives a salt, the structure may show the parent alone.

Tested on: MDA-MB-468
Test: phospho-S6 immunofluorescence (DAPI-normalised), per-plate z-score; higher = higher phospho-S6 signal (less pathway suppression)
Details: 24 h
Procedure: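 GPCR-targeted compound library (MedChemExpress HY-L006) tested on MDA-MB-468 PTEN-null TNBC cells in 384-well plates at 0.1, 1 or 10 uM, combined with vehicle, GDC0941 450 nM or lapatinib 1 uM, for 24 h. Phospho-S6 (S240/244) immunofluorescence normalised to DAPI and expressed as a per-plate z-score; values are the mean of biological triplicates.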

| SMILES | phospho-S6 immunofluorescence (z-score) (co-treatment: GDC0941 450 nM) | phospho-S6 immunofluorescence (z-score) (co-treatment: lapatinib 1 uM) | phospho-S6 immunofluorescence (z-score) (co-treatment: vehicle) |
| --- | --- | --- | --- |
| C#CCOc1ccc2c(c1)c(-c1ccc(C(C)C)cc1)nc(=O)n2C(C)C [Calcium-Sensing Receptor Antagonists I] (compound 10 µM) | -3.51 | -4.39 | -4.18 |
| CC(C)(C)NCC(O)c1ccc(O)c(CO)c1 (stereo unspecified) [Salbutamol (hemisulfate)] (compound 10 µM) | 0.44 | 1.46 | 0.8 |
| C=CCc1ccccc1OCC(O)CNC(C)C (stereo unspecified) [Alprenolol (hydrochloride)] (compound 10 µM) | 0.45 | -0.09 | 1.12 |
| OCCNC1CCCc2c1[nH]c1ccc(-c3ccccc3)cc21 (stereo unspecified) (compound 10 µM) | -5.16 | -8.66 | -9.39 |
| CCN(CCCCOC(=O)c1ccc(OC)c(OC)c1)C(C)Cc1ccc(OC)cc1 (stereo unspecified) [Mebeverine (hydrochloride)] (compound 10 µM) | 0.43 | 0.05 | -0.85 |
| CC1(C)O[C@@H]2C[C@H]3[C@@H]4C[C@H](F)C5=CC(=O)C=C[C@]5(C)[C@@]4(F)[C@@H](O)C[C@]3(C)[C@]2(C(=O)CO)O1 [Fluocinolone (Acetonide)] (compound 10 µM) | -0.92 | 0.83 | -0.53 |
| COc1ccc2ccc(=O)oc2c1CC=C(C)C [Osthole] (compound 10 µM) | 0.06 | 0.19 | 0.23 |
| Cc1nc(C#Cc2cccnc2)cs1 [MTEP (hydrochloride)] (compound 10 µM) | -0.31 | -0.65 | -0.75 |
| Cc1ccc(Sc2ccccc2N2CCNCC2)c(C)c1 [Vortioxetine] (compound 10 µM) | -5.05 | -7.7 | -6.93 |
| CCCC(=O)OC(CNC(C)(C)C)COc1nsnc1N1CCOCC1 (racemic) [(RS)-Butyryltimolol] (compound 10 µM) | 0.09 | -0.58 | -0.47 |
| CN1CCCC(n2nc(Cc3ccc(Cl)cc3)c3ccccc3c2=O)CC1 (stereo unspecified) [Azelastine (hydrochloride)] (compound 10 µM) | 0.6 | -0.25 | 0.16 |
| CCN1CCCC1CNC(=O)c1cc(S(=O)(=O)CC)c(N)cc1OC (stereo unspecified) [Amisulpride] (compound 10 µM) | 0.37 | 0.58 | 0.83 |
| CN(C)CCc1c[nH]c2ccc(C[C@H]3COC(=O)N3)cc12 [Zolmitriptan] (compound 10 µM) | 0.87 | 0.6 | -0.48 |
| CN(C)[C@@H]1CCc2[nH]c3ccc(NC(=O)c4ccc(F)cc4)cc3c2C1 (compound 10 µM) | 0.67 | -1.38 | -0.54 |
| COc1ccc(NS(=O)(=O)c2sc3ccc(Cl)cc3c2C)cc1N1CCNCC1 (compound 10 µM) | 0.28 | -1 | 0.35 |
| NC(N)=Nc1nc(CSCCN/C=N/S(=O)(=O)c2ccc(Br)cc2)cs1 [Ebrotidine] (compound 10 µM) | -4.2 | -3.36 | -1.7 |
| C[C@@H](NCCCc1cccc(C(F)(F)F)c1)c1cccc2ccccc12 [Cinacalcet (hydrochloride)] (compound 10 µM) | -5.88 | -11.2 | -9.18 |
| CN1CCC(=C2c3ccccc3CC(=O)c3sccc32)CC1 [Ketotifen (fumarate)] (compound 10 µM) | 0.55 | -0.44 | 0.26 |
| Cc1nccn1CCC(C(N)=O)(c1ccccc1)c1ccccc1 [Imidafenacin] (compound 10 µM) | -0.05 | 0.38 | 0.28 |
| Cc1ccc(NC(=S)NNc2c([N+](=O)[O-])cc(C(F)(F)F)cc2[N+](=O)[O-])cc1Cl (compound 10 µM) | 0.79 | -0.44 | -0.73 |
| COC(=O)CCc1ccc(OCC(O)CNC(C)C)cc1 (stereo unspecified) [Esmolol (hydrochloride)] (compound 10 µM) | 1.52 | 0.09 | -0.19 |
| CC[C@H](NC(=O)c1c(C)c(-c2ccccc2)nc2ccccc12)c1ccccc1 (compound 10 µM) | -4.55 | -3.25 | -1.64 |
| C=CCN1CCc2c(cc(O)c(O)c2Cl)C(c2ccccc2)C1 (stereo unspecified) (compound 10 µM) | -0.13 | 1.66 | 1.76 |
| CNCCc1ccccn1 [Betahistine (dihydrochloride)] (compound 10 µM) | -1.02 | 0.1 | -0.72 |

| SMILES | phospho-S6 immunofluorescence (z-score) (co-treatment: GDC0941 450 nM) | phospho-S6 immunofluorescence (z-score) (co-treatment: lapatinib 1 uM) | phospho-S6 immunofluorescence (z-score) (co-treatment: vehicle) |
| --- | --- | --- | --- |
| COC1CCC(C(=O)c2ccc3nc4c(cc3c2)CCCO4)CC1 (stereo unspecified) (compound 10 µM) | -0.83 | 0.85 | 0.02 |
| CCN(Cc1ccncc1)C(=O)C(CO)c1ccccc1 (stereo unspecified) [Tropicamide] (compound 10 µM) | 0.17 | 1.42 | -0.17 |
| C(=C\c1ccccc1)/CN1CCN(C(c2ccccc2)c2ccccc2)CC1 [Cinnarizine] (compound 10 µM) | 0.86 | 0.22 | 1.3 |
| Cc1cc(O[C@@H](CCC(F)(F)F)c2ccc(C(=O)NCCC(=O)O)cc2)cc(C)c1-c1ccc(C(C)(C)C)cc1 [Adomeglivant] (compound 10 µM) | -4.72 | -7.2 | -6.79 |
| Cc1cncc(CN2CCC(=C3c4ccc(Cl)cc4CCc4cccnc43)CC2)c1 [Rupatadine (Fumarate)] (compound 10 µM) | -1.47 | -2.09 | -1.45 |
| CC(C)NCC(O)COc1cccc2ccccc12 (stereo unspecified) [Propranolol (hydrochloride)] (compound 10 µM) | 0.53 | 0.73 | 0.21 |
| O=C1NCC2(CCN(CCc3ccccc3)CC2)O1 [Fenspiride (Hydrochloride)] (compound 10 µM) | 0.59 | 0.67 | 1.01 |
| O=C(c1ccc(F)cc1)C1CCN(CCn2c(=O)[nH]c3ccccc3c2=O)CC1 [Ketanserin (tartrate)] (compound 10 µM) | 0.46 | -0.54 | 0.68 |
| C/C(=N\NC(=O)C(NC(=O)c1ccccc1)c1n[nH]c(=O)c2ccccc12)c1cccc(Br)c1 (stereo unspecified) (compound 10 µM) | 0.96 | 0.13 | 0.95 |
| CCN(CCCc1ccccc1)CCCc1ccccc1 [Alverine (citrate)] (compound 10 µM) | -0.52 | -1.04 | 0.02 |
| O=C(CCCN1CC=C(n2c(=O)[nH]c3ccccc32)CC1)c1ccc(F)cc1 [Droperidol] (compound 10 µM) | -0.18 | 0.16 | 0.18 |
| Cc1ccc(S(=O)(=O)N2CCCC2c2ccc(F)cc2)cc1 (stereo unspecified) (compound 10 µM) | -2.47 | 0.46 | -1.81 |
| CN1CCC(=C2c3ccccc3CCc3sccc32)CC1 [Pizotifen] (compound 10 µM) | 0.35 | -1.87 | -0.19 |
| CCN(CC)CCNC(=O)c1cc(Cl)c(N)cc1OC [Metoclopramide] (compound 10 µM) | -0.3 | 0.63 | -0.11 |
| CC(C)NCC(O)COc1ccc(CC(N)=O)cc1 (stereo unspecified) [Atenolol] (compound 10 µM) | 0.35 | 1.32 | 0.52 |
| O=C(O[C@H]1CN2CCC1CC2)N1CCc2ccccc2[C@@H]1c1ccccc1 [Solifenacin (hydrochloride)] (compound 10 µM) | 0.75 | 1.12 | -1.36 |
| CC(C)(N)C(=O)N[C@H](COCc1ccccc1)C(=O)N1CCC2(CC1)CN(S(C)(=O)=O)c1ccccc12 [Ibutamoren (Mesylate)] (compound 10 µM) | -2.77 | -7.75 | -5.38 |
| CC(=O)OCC(=O)[C@@]12N=C(C)O[C@@H]1C[C@H]1[C@@H]3CCC4=CC(=O)C=C[C@]4(C)[C@H]3[C@@H](O)C[C@@]12C [Deflazacort] (compound 10 µM) | -0.99 | -0.57 | -0.08 |
| O=C1c2cccc3c2[C@H](CCC3)CN1[C@@H]1CN2CCC1CC2 [Palonosetron (Hydrochloride)] (compound 10 µM) | -0.7 | 0.4 | -0.33 |
| N#Cc1cc(NC(=O)C(=O)O)c(Cl)c(NC(=O)C(=O)O)c1 [Lodoxamide] (compound 10 µM) | 0.92 | 0.6 | 0.66 |
| CNC[C@H](O)c1cccc(O)c1 [(R)-(-)-Phenylephrine (hydrochloride)] (compound 10 µM) | 0.67 | 1.18 | 1.13 |
| CN1[C@@H]2CC[C@H]1C[C@@H](OC(=O)c1c[nH]c3ccccc13)C2 [Tropisetron (Hydrochloride)] (compound 10 µM) | 0.95 | -0.2 | -0.04 |
| CCCN(CCc1cccs1)[C@H]1CCc2c(O)cccc2C1 [Rotigotine (Hydrochloride)] (compound 10 µM) | -0.16 | 0.3 | -0.63 |
